This is an account of results in PubChem BioAssay (NCI).

Compounds without any hit were thinned out: in the full panel of roughly 83,000, 20% have a hit.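 Percent growth is the endpoint: 0 to 100 indicates growth inhibition (40 means 60% inhibition), 0 means no net growth, and negative values indicate cell death.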 A number with no mark means an inactive call. Activity calls are given as the source filed them. Rule for the calls: active = growth percent below 10; inactive = the rest.

The test has as its system IGROV1 ovarian. Briefly: NCI-60 one-dose screen, 48 h (100 = growth as untreated, 0 = no growth, -100 = all killed). Particulars: 10 µM unless noted.
As for `CN1CCN(Cc2ccc(NC(=O)c3cncc(C#Cc4cnc5ccc(OCC6(C)COC6)nn45)c3)cc2C(F)(F)F)CC1`, the growth is -63.8% (active).

`CC(=O)c1cc(C(=O)c2ccc(Br)cc2)n2cc(C)cc(C)c12`: the growth is 85.6%.

Take `COC(=O)C[Se]C(=O)Cc1c(C)n(C(=O)c2ccc(Cl)cc2)c2ccc(OC)cc12`: the growth is 16.8%.

Regarding `N#Cc1cccc(CN2CCC3=C(C2)C(=O)N(Cc2ccc(Cl)cc2)C2=NCCCN23)c1`, the growth was 48.2%.

Regarding `C=CCn1c(SCC(=O)Nc2ccc(C(=O)/C=C/c3ccc(C)cc3)cc2)nnc1-c1c[nH]c2ccccc12`, the growth was 78.4%.

For `CCCn1cnc2c(c1=N)C(c1ccc(OC)cc1)c1sc3c(CC)cccc3c1O2` (centres undefined), the growth was 31.9%.

Consider `Cc1ccc(-c2cc3nc(C(Cl)Cl)nc(C)n3n2)cc1`, for which the growth was 72.2%.

For the compound `CCOC(=O)C(=O)CC(=O)N1C(=S)NC(=O)C1CC(C)C` (centres undefined), the growth was 97.5%.

With `COc1ccc(-c2nc(C(Cl)Cl)nc3cc(-c4ccccc4)nn23)cc1`, the growth was 2.02% (active).

As for `CNC(=O)c1cc(-c2ccc(NS(=O)(=O)c3ccc(C)cc3)cc2)nc2cccnc12`, the growth was 97.4%.

As for `NC(N)=Nc1ccc(Oc2cccc(Nc3ccc(Cl)c(C(F)(F)F)c3)c2)cn1`, the growth was -38.2% (active).

Regarding `CCN1CCN(Cc2ccc(C(=O)Nc3ccc(C)c(Oc4ccc(-c5[nH]nc6ncnc(N)c56)cc4)c3)cc2C(F)(F)F)CC1`, the growth is 82.1%.

Turning to `COc1ccc(NC(=O)Nc2ccc3c(ccn3C(=O)c3cccc(F)c3)c2)cc1`, the growth was 69.1%.

Regarding `CCn1c(SCC(=O)Nc2cccc(C(=O)/C=C/c3ccccc3Cl)c2)nc2ccccc2c1=O`, the growth is 65.7%.

On to `COc1ccc(-c2nn(-c3ccc(S(C)(=O)=O)cc3)cc2/C=N/O)cc1`, for which the growth was 106%.

As for `NC(N)=Nc1ccc(Oc2ccc(Nc3ccc(Cl)c(C(F)(F)F)c3)cc2)cc1`, the growth was -7.75% (active).

In the case of `COc1ccc(NC(=O)CSc2nnc(-c3ccc4nc(-c5ccc(OC)c(OC)c5)[nH]c4c3)o2)cc1OC`, the growth was 91.3%.

For the compound `Cc1ccc(-n2c(/C=C3\C(=O)Nc4ccccc43)ccc2CO)cc1`, the growth is 75%.

For the compound `O=C(NNc1nc2cc(F)ccc2n2c(CO)ccc12)c1cnccn1`, the growth was 14.9%.

As for `Nc1ccccc1NC(=O)c1ccc(NC(=O)C/C=C/c2cccnc2)cn1`, the growth is 16.7%.

For the compound `Cn1ccnc1C(=O)/C=C/c1ccc(CNC(=O)c2c(F)c(F)c(F)c(F)c2F)cc1`, the growth was 31.7%.

As for `C#C[C@]1(O)CC[C@H]2[C@@H]3CC=C4c5sc(-c6cccc(O)c6)nc5CC[C@]4(C)[C@H]3CC[C@@]21C`, the growth was -3.36% (active).

Take `COc1cc2c(cc1OC)C(Sc1ccc(F)cc1)c1c(nc(N)c(C#N)c1N)O2` (centres undefined): the growth is -85.7% (active).

`N#Cc1cn(Cc2ccc(Cl)cc2Cl)c(C(=O)c2ccc(Br)cc2)c1N`: the growth is 97.3%.

With `O=C(O)c1ccc(-n2cc(CNc3cc(F)c(F)c(F)c3)c(-c3cccc(F)c3)n2)cc1`, the growth was 98.8%.

As for `CCc1cccc(NC(=O)CNc2cc(S(=O)(=O)N(C)C)cc(C)c2C)c1`, the growth is 74%.

`COc1ccc2c(c1)c(-c1cc(N)n3nc(-c4cn(C)c5ccc(OC)cc45)cc3n1)cn2C`: the growth was 105%.

As to `C=C(C=O)[C@@H]1CC[C@]2(COC(C)=O)CC[C@]3(C)C(CC[C@@H]4[C@@]5(C)CC[C@H](OC(C)=O)C(C)(C)[C@@H]5CC[C@]43C)[C@@H]12` (some centres undefined), the growth was -32.8% (active).

Regarding `COc1ccc(-c2nc3ccc(-c4nnc(SCC(=O)Nc5ccc(C(=O)/C=C/c6ccc(Cl)cc6)cc5)o4)cc3[nH]2)cc1`, the growth was 87.2%.

In the case of `COc1ccc(/C=C(\C#N)C(=O)N2c3ccccc3Sc3ccc(SC)cc32)cc1F`, the growth was 91.1%.

With `O=C(CNc1nc(-c2cccc([N+](=O)[O-])c2)cs1)Nc1cccc(Cl)c1`, the growth was 102%.

`CC1(C)CC[C@]23CC[C@]4(C)[C@H](CC[C@@H]5[C@@]6(C)CCCN(CO)C(C)(C)[C@@H]6CC[C@]54C)[C@H]2[C@H]1OC3`: the growth was 69%.

As to `C=C(C=O)[C@@H]1CC[C@]2(C)[C@H](CC=C3[C@H]4[C@@H](C)[C@H](C)CC[C@]4(C(=O)OC)CC[C@]32C)[C@@]1(C)CCC#N`, the growth is -2.63% (active).

`CN(C)C(=O)c1cc(-c2ccc3ncnc(NCc4ccccc4)c3c2)cnc1N`: the growth is 34.2%.
